This passage reports growth results from PubChem BioAssay (NCI).

Molecules are shown by their SMILES. Compounds without any hit were thinned out: in the full panel of roughly 83,000, 20% have a hit.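 Plates (96-well) were seeded with cells, treated with compound at one concentration, and incubated for 48 hours before percent growth was determined.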 A number with no mark means an inactive call. The source made the active and inactive calls. How the source made its calls: active means growth percent below 10; inactive means the rest.

In this test the test system is UACC-257 melanoma. In words: NCI-60 one-dose screen, 48 h (100 = growth as untreated, 0 = no growth, -100 = all killed). The following applies: 10 µM unless noted.
In the case of `CNC(=O)c1cc(Oc2ccc3nc(NC(=O)Nc4ccc(CN5CCOCC5)c(C(F)(F)F)c4)sc3c2)ccn1`, the growth was 18%.

Turning to `Cc1cc(N/N=C/c2nc(-c3ccc(Cl)cc3)oc2C)c2cc(Br)ccc2n1`, the growth was 101%.

As for `COc1cc(-c2cc(-c3nc4ccc(Cl)cc4[nH]3)[nH]n2)cc(OC)c1OC`, the growth is 62.9%.

With `COc1ccc(-c2cc(-c3cccnc3)nc3sc4c(=O)n(-c5ccc(C)cc5)cnc4c23)cc1OC`, the growth was 104%.

`COc1ccc(-c2cc(-c3cccnc3)nc3sc4c(=O)n(-c5ccc(C)cc5)nnc4c23)cc1OC`: the growth is 104%.

Turning to `COc1ccc(C/C(C)=C(\c2ccc(Cl)cc2)c2ccc(OCCN3CCCCCC3)cc2)cc1`, the growth was 94.7%.

As to `CN1CCN(Cc2ccc(NC(=O)c3[nH]ncc3Nc3ncnc4[nH]ccc34)cc2)CC1`, the growth was 15.7%.

For the molecule `O=C(Nc1ccc(Oc2ccc(F)cc2)c(Cl)c1)c1cccnc1`, the growth was 91.4%.

`OC(c1cccc(C(F)(F)F)c1)c1cnccc1NC1CCCCCC1` (stereo unspecified): the growth was 39.5%.

On to `NS(=O)(=O)c1ccc(Nc2nc3n[nH]c(Nc4ccccc4)c3c(=O)[nH]2)cc1`, for which the growth is 97%.

In the case of `O=C1/C(=C/c2ccccc2)CN(CCC(=O)N2C/C(=C\c3ccccc3)C(=O)/C(=C/c3ccccc3)C2)C/C1=C\c1ccccc1`, the growth was 93.8%.

Consider `CN1CCN(Cc2ccc(NC(=O)c3[nH]ncc3Nc3ncnc4c3CCC4)cc2)CC1`, for which the growth was 37.7%.

Regarding `O=C1C(=O)N(CCCCn2cc(CO)nn2)c2ccccc21`, the growth was 105%.

In the case of `Cc1cc(Nc2nc(N3CCN(C)CC3)nc3ccccc23)n[nH]1`, the growth is 82.9%.

As to `CC(=O)C1=C(O)C=C2Oc3c(C(=O)/C=C/c4cc(Cl)cc(Cl)c4)c(O)c(C)c(O)c3[C@]2(C)C1=O`, the growth is -19.6% (active).

Consider `O=C(Nc1ccc(CN2CCOCC2)cc1)c1[nH]ncc1Nc1ncnc2sccc12`, for which the growth was 19.9%.

Turning to `COc1cc(-c2c3sc(=O)[nH]c3nc3c2c(=O)[nH]n3C(C)C)cc2c1OCO2`, the growth was 99.2%.

In the case of `O=C1/C(=C/c2ccc(Cl)c(Cl)c2)CN(C(=O)CCN2CCC(=NO)CC2)C/C1=C\c1ccc(Cl)c(Cl)c1`, the growth was -85.5% (active).

Regarding `CCN(CC)CCCC(C)Nc1ccnc2c(OC)cccc12` (stereo unspecified), the growth is 113%.

In the case of `COc1ccc(-c2cn3c(-c4ccc(OC)cc4)cnc3c(Oc3ccc4c(C)cc(=O)oc4c3)n2)cc1`, the growth was 29.2%.

For the molecule `CN1CCN(Cc2ccc(NC(=O)c3[nH]ncc3Nc3ncnc4sccc34)cc2)CC1`, the growth is 33.9%.

As to `O=C([C@@H](COCc1ccccc1)N1C(=O)[C@@H](N2C(=O)OC[C@@H]2c2ccccc2)[C@H]1/C=C/c1ccccc1)N1CCC(CCN2CCCCC2)CC1`, the growth was 64.1%.

`OCCNCCNc1c2ccccc2nc2ccccc12`: the growth was 102%.

For the molecule `CC[C@H](Nc1ncnc(N)c1C(N)=O)c1nc2cccc(NCc3ccc(C(=O)NO)cc3)c2c(=O)n1-c1ccccc1`, the growth was 63.4%.

Take `CCCCCCCCCc1cc(CN2CCCCC2)c(O)c(CN2CCCCC2)c1`: the growth was 58.8%.

For the molecule `CN1CCN(Cc2ccc(NC(=O)c3cncc(C#Cc4cnc(N)c5cccnc45)c3)cc2C(F)(F)F)CC1`, the growth was 18.8%.

With `C=C1CC2(OC1=O)C(=O)N(CCCCCCCCCCCCN1C(=O)C3(CC(=C)C(=O)O3)c3ccccc31)c1ccccc12` (stereo unspecified), the growth was 94.9%.

Turning to `Cn1c2ccccc2c2c3c(c4c5ccccc5[nH]c4c21)C(=O)N(N)C3=O`, the growth is 76.8%.

For the molecule `Cn1c2ccccc2c2c3c(c4c5ccccc5n(CCCCCC#N)c4c21)C(=O)N(O)C3=O`, the growth was 15.6%.

For the molecule `COC(/C=C/c1ccc([N+](=O)[O-])cc1)OC`, the growth is 90.8%.

As to `O=C(CNC1C2CC3CC(C2)CC1C3)Sc1nnc2sc3ccccc3n12` (stereo unspecified), the growth is 116%.

Regarding `C=CC[N+]1(CC)CCN=C1CCCCCCCCCCCCCCCCC` (stereo unspecified), the growth is -91.3% (active).

Consider `CN1CCN(Cc2ccc(NC(=O)c3[nH]ncc3Nc3ccnc4ccsc34)cc2)CC1`, for which the growth is 85.7%.

Turning to `CN1/C(=C\C=C\C2=[N+](C)c3ccccc3C2(C)C)C(C)(C)c2ccccc21`, the growth was -40% (active).

Consider `CS(=O)(=O)c1ccc(-c2cnc3ccc(-c4cccc(S(C)(=O)=O)c4)nn23)cc1`, for which the growth is 58.1%.

Consider `COc1ccc(C/C(C)=C(\c2ccc(OCCN3CCCCCC3)cc2)c2ccc(OC(=O)C3CCCCC3)cc2)cc1`, for which the growth was 77.5%.
